The values that follow come from PubChem BioAssay.

Active and inactive are the calls of the source.

The nature of experiment [1]: probe aShh binding to arrayed compounds – biochemical, biotinylated probe, 635/667 nm fluorescence, primary screen (AID 1114).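 Also: probe is biotin-labelled aShh protein from a stem cell growth factor screen; measures binding of labelled protein to compounds printed on the slide; score merges feature fluorescence at 667 nm with signal-to-noise.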 The settings on record: small-molecule microarray, higher = more signal.
The nature of experiment [2]: probe aNog binding to arrayed compounds – biochemical, biotinylated probe, 635/667 nm fluorescence, primary screen (AID 1115).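 Also: probe is biotinylated aNog protein used at 0.15 µg/mL for 1 h at 4 C; z-score combines 667 nm fluorescence of each spot with its signal to noise.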 The settings on record: small-molecule microarray, higher = more signal.
The target in experiment [3] is Torsin-1A-interacting protein 1 (Homo sapiens) (UniProt Q5JTV8). Briefly: compound microarray binding of lysate hLAP1 – cell lysate, small-molecule microarray, COS7 lysate, 635/667 nm fluorescence, primary screen (AID 1116). The settings on record: 635 nm fluorescence, higher = more signal.
Chain of Torsin-1A-interacting protein 1 (Homo sapiens) (Q5JTV8 whole entry, looked up): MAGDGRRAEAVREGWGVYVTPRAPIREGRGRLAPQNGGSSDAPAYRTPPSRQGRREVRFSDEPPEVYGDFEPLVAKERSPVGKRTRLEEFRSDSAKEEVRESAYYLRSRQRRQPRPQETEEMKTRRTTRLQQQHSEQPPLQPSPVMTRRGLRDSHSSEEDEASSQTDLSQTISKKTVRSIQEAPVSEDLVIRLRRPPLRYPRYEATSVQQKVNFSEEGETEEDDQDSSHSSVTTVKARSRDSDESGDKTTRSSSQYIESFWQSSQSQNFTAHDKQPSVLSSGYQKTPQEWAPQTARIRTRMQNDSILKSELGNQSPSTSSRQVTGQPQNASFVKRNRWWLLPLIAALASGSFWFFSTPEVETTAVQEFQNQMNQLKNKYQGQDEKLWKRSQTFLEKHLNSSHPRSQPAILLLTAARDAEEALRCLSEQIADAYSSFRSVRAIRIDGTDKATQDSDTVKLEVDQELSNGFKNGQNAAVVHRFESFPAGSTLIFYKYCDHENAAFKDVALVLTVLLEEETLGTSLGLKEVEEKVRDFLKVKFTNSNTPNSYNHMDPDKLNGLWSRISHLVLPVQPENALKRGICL
Experiment [4] addresses Albumin (Bos taurus) (UniProt P02769). Briefly: compounds binding labelled BSA control protein – biochemical, small-molecule microarray, Alexa647 label, 635/667 nm fluorescence, artefact control for SMM control protein annotation, profiling panel (AID 1118).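 Also: score merges 667 nm emission intensity and signal-to-noise per printed compound spot.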 The settings on record: BSA-A647 binding, fluorescence 635 nm, higher = more signal.
The nature of experiment [5]: probe aXIP binding to arrayed compounds – biochemical, NeuroSMM set, 635/667 nm fluorescence, primary screen (AID 1119).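 Also: probe is the protein aXip251-270 applied at 1 µg/mL to compound-printed slides; binding of probe to printed compounds measured as 667 nm fluorescence plus signal to noise.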 Particulars: small-molecule microarray, higher = more signal, called active from +8 up or from −8 down.
Experiment [6] can be described thus: probe aNOTCH3 binding on compound microarray – biochemical, small-molecule microarray, 635/667 nm fluorescence, primary screen (AID 1120).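 Also: probe is a biotin-tagged antibody raised against NOTCH3 rather than NOTCH3 protein; score merges spot fluorescence near 667 nm with spot signal to noise.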 Particulars: higher = more signal.
Experiment [7] is described as follows: probe aNOTCH2 binding on compound microarray – biochemical, small-molecule microarray, 635/667 nm fluorescence, primary screen (AID 1121).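 Also: score merges feature fluorescence read at 667 nm with its signal to noise.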 The settings on record: higher = more signal.
Experiment [8] concerns the target Carbonic anhydrase 2 (Homo sapiens) (UniProt P00918). Briefly: compounds binding carbonic anhydrase 2 – biochemical, small-molecule microarray, Alexa647-labelled CAII, profiling panel (AID 1122). The settings on record: CAII-A647 binding fluorescence, higher = more signal.
The nature of experiment [9]: COS7 lysate on small-molecule microarray, probe aHis, 635 nm (AID 1123).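 Also: z-score combines 667nm fluorescence intensity with signal-to-noise per printed compound spot.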 Particulars: COS7 cell lysate, fluorescence, higher = more signal.
A short description of experiment [10]: probe aLAP1 signal on lysate-treated microarray – cell lysate, small-molecule microarray, COS7 lysate, primary screen (AID 1124).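 Also: lysate comes from COS7 cells expressing LAP1 and is applied at 0.3 µg/mL; score merges spot fluorescence near 667 nm with signal-to-noise over triplicate slides.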 The settings on record: probe aLAP1, fluorescence, higher = more signal.
Experiment [11] has as its system Sam68 (KHDRBS1). In words: compounds binding KHDRBS1 protein – biochemical, small-molecule microarray, 635 nm fluorescence, primary screen (AID 1125).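 Also: score merges 667 nm channel intensity with signal to noise over triplicate slides.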 The settings on record: higher = more signal.
The test system of experiment [12] is Chordin-like protein 2 (CHRDL2). In words: compounds binding chordin-like 2 – biochemical, small-molecule microarray, 635 nm fluorescence, primary screen (AID 1126).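 Also: printed compound slides probed with Chrdl2 protein at 4 µg/mL for 1 h at 4 C; score merges 667 nm emission intensity with signal to noise over three replicate slides.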 Particulars: fluorescence 635 nm, higher = more signal.
The target of experiment [13] is Concanavalin-A (Canavalia ensiformis) (UniProt P02866). In words: compounds binding concanavalin A lectin – biochemical, small-molecule microarray, Alexa647 label, 635 nm, artefact control for SMM control protein annotation, primary screen (AID 1127).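 Also: z combines 667 nm emission intensity with signal-to-noise across three replicate slides.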 Particulars: ConA-A647 binding fluorescence, higher = more signal.
Chain of Concanavalin-A (Canavalia ensiformis) (P02866 whole entry, looked up): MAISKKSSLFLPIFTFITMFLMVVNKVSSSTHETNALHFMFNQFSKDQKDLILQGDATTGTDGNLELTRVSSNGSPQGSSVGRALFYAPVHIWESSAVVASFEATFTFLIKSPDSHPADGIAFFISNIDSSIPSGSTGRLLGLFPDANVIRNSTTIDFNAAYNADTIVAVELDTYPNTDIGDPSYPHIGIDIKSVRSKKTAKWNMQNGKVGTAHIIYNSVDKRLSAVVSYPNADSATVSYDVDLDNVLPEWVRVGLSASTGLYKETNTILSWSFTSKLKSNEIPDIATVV
Experiment [14] can be described thus: compounds binding Alexa647 anti-His antibody – biochemical, small-molecule microarray, 635 nm fluorescence, artefact control for SMM control protein annotation, primary screen (AID 1128).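 Also: score merges feature fluorescence with signal-to-noise for each printed compound spot.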 The settings on record: higher = more signal.
For experiment [15], the system named is Human papillomavirus type 1a E7 protein (residues 1-88). In words: HPV1a E7 small-molecule binders, primary screen, biochemical, small-molecule microarray, residues 1-88, 635 nm (AID 1129). Particulars: small-molecule microarray binding, fluorescence 635 nm; higher = more signal.
Experiment [16] addresses Focal adhesion kinase 1 (Homo sapiens) (UniProt Q05397). In words: PTK2 protein binding on printed compound slides – biochemical, small-molecule microarray, 635/667 nm fluorescence, BSA, DTT, primary screen (AID 1130).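 Also: composite of spot emission at 667 nm and signal to noise over triplicate slides.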 Particulars: 635 nm fluorescence, higher = more signal.
In experiment [17] the test system is Fibrinogen (Alexa647-labelled). Briefly: Alexa647-fibrinogen binding to printed small molecules – biochemical, small-molecule microarray, 635/667 nm fluorescence, artefact control for SMM control-protein annotation, profiling panel (AID 1131).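 Also: z-score merges 667 nm fluorescence with per-spot signal-to-noise over triplicate slides.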 Particulars: fibrinogen-A647 binding fluorescence, higher = more signal.
Experiment [18] deals with Follistatin (Homo sapiens) (UniProt P19883). Briefly: FST protein binding to printed compounds – biochemical, small-molecule microarray, 635/667 nm fluorescence, primary screen (AID 1132). The settings on record: 635 nm fluorescence, higher = more signal.
Chain of Follistatin (Homo sapiens) (P19883 whole entry, looked up): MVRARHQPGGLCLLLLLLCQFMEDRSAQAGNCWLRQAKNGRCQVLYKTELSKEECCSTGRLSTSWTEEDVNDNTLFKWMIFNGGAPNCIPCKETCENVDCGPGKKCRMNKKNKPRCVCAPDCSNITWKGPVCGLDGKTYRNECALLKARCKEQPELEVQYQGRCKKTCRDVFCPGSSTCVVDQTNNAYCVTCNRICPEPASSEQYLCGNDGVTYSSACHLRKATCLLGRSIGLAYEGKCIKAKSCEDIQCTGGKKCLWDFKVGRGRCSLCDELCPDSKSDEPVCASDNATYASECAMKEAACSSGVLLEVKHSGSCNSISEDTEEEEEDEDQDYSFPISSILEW
The target in experiment [19] is Fibroblast growth factor 2 (Homo sapiens) (UniProt P09038). Briefly: basic fibroblast growth factor binding to printed compounds – biochemical, small-molecule microarray, 635/667 nm fluorescence, primary screen (AID 1133). The settings on record: FGF2, fluorescence 635/667, higher = more signal.
Chain of Fibroblast growth factor 2 (Homo sapiens) (P09038 whole entry, looked up): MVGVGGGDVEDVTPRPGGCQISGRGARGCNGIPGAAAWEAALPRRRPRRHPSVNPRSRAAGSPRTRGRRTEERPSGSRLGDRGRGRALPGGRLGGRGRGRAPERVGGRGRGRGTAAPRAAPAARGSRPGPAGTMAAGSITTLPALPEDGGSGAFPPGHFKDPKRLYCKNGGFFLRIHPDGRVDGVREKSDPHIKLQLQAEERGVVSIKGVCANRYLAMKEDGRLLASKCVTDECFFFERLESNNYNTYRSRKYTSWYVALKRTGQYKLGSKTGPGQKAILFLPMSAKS
Experiment [20] is described as follows: JC-1 mitochondrial potential readout, lung cancer cells – cell-based, A549, JC-1 fluorescence, basal, 24 h, 100 nL, profiling panel (AID 1138).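 Also: A549 lung adenocarcinoma cells under basal conditions with no added stimulus; test concentration not given here.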 The settings on record: higher = more signal.

Chain of Focal adhesion kinase 1 (Homo sapiens) (Q05397 whole entry, looked up): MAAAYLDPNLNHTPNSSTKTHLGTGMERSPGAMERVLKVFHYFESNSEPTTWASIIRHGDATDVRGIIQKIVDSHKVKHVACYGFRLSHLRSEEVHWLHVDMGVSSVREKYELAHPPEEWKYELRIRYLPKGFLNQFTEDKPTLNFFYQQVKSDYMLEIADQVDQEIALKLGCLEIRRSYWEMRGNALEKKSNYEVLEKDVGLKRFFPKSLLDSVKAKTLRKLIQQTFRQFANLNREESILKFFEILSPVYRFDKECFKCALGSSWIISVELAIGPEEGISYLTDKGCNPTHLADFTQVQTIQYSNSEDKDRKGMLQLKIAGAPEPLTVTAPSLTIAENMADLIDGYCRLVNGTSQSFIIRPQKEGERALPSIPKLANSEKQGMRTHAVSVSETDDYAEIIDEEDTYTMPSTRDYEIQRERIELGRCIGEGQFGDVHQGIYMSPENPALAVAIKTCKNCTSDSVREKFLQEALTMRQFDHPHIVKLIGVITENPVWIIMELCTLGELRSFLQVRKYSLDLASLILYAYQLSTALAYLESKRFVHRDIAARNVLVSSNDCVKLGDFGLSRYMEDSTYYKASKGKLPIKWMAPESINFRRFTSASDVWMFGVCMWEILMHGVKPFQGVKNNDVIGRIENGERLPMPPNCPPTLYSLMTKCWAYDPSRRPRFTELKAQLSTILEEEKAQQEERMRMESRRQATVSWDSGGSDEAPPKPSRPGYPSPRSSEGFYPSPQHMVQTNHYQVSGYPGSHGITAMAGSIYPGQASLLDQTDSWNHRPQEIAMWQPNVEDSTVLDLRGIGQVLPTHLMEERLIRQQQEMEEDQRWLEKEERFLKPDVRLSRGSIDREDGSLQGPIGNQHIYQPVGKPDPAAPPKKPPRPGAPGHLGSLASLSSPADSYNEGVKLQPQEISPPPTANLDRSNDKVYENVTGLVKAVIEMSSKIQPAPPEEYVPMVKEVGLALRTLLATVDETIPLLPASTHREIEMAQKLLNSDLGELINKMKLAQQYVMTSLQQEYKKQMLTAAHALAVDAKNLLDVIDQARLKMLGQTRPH
Chain of Albumin (Bos taurus) (P02769 whole entry, looked up): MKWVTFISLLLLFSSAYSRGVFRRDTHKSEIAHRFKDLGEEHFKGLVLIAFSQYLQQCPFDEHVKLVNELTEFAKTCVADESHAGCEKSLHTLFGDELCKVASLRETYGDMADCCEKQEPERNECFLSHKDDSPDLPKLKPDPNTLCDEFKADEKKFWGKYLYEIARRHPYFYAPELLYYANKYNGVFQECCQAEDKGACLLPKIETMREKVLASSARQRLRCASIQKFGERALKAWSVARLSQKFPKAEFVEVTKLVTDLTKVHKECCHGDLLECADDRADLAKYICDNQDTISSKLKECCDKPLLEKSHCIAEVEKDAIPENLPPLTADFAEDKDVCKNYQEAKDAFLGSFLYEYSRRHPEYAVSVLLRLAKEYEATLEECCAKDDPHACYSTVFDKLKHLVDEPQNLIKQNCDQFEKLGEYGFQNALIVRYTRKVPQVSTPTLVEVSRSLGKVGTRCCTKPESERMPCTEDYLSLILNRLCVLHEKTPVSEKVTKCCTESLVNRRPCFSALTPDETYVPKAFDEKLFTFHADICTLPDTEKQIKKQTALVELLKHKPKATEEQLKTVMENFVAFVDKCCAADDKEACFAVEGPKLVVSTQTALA

Consider `C=C1C=C(Br)C2(OCCCO2)[C@H]2OC12` (stereo not given in full), for which the composite z-score is 0.0684 in experiment [1]; -0.491 in experiment [2]; -0.0068 in experiment [3]; -0.888 in experiment [4]; 0.0642 in [6]; -0.148 in experiment [7]. The composite z-score in experiment [8] was -0.128; in experiment [9], -0.529; in experiment [10], -0.0289; in [11], -0.404; in experiment [12] it was 0.646; in experiment [13], -0.71. Besides, the composite z-score in experiment [14] was -1.16; in experiment [15], -0.315; in experiment [16], 0.0354; in experiment [17], -1.01; in experiment [18] it was 0.442; in experiment [19], 0.245. For the same compound, the composite Z-score in [5] was 2.51 (inactive). This compound returned a z-score in [20] of 0.939.

Consider `CN(C)CCCC[C@@H]1NC(=O)[C@@H]2C[C@H](C(=O)NCCCCCNC(=O)CS)[C@H](c3cccc(OCCO)c3)N2C1=O`, for which the composite z-score in [1] is 0.213; in experiment [2] it was -0.255; in experiment [3] it was -0.304; in experiment [4], 0.786; in experiment [6] it was -0.15; in experiment [7], -0.167. Moreover, the composite z-score turned out to be 0.82 in experiment [8]; 0.356 in experiment [9]; 0.303 in experiment [10]; 0.528 in [11]; 0.728 in experiment [12]; 0.65 in experiment [13]. Moreover, the composite z-score in experiment [14] came out at 2.04; in experiment [15], 0.05; in experiment [16] it was 0.387; in [17], 0.119; in experiment [18], 1.49; in experiment [19], 1.65. Further, the composite Z-score in experiment [5] is 1.6 (inactive). The compound also displayed a z-score in experiment [20] of 0.43.

Turning to `COc1ccc([Si](C)(C)[C@@H]2[C@@H](CC(=O)N3CCC[C@H]3CO)O[C@]3(C(=O)N(Cc4ccc(I)cc4)c4ccccc43)[C@H]2C)cc1`, the composite z-score in [1] was 0.0611; in experiment [2], 0.201; in experiment [3] it was 0.252; in experiment [4] it was -1.32; in experiment [6] it was -0.0328; in [7], -0.0707. Further, the composite z-score in experiment [8] is -0.0226; in [9], 0.713; in experiment [10], 0.147; in experiment [11], 1.32; in experiment [12], 1.06; in [13], 1.19. Moreover, the composite z-score stood at 1.14 in experiment [14]; 0.989 in experiment [15]; 0.178 in experiment [16]; 0.584 in experiment [17]; 1.34 in [18]; 1.56 in [19]. In addition, in experiment [5], the composite Z-score is -0.36 (inactive). In addition, in experiment [20], the z-score worked out at 1.05.

Turning to `O=C1O[C@H](c2ccccc2)[C@H](c2ccccc2)N2[C@H]1[C@@H](C(=O)NC[C@H](O)c1ccccc1)[C@]1(C(=O)Nc3ccc(C#CC4(O)CCCCCC4)cc31)[C@H]2c1ccc(O)cc1`, the composite z-score in [1] was -0.0769; in experiment [2], 0.528; in experiment [3] it was 1.08; in [4], 0.647; in [6], 0.246; in experiment [7] it was -0.0404. Further, the composite z-score in experiment [8] is 0.359; in [9], 0.892; in [10], 1.07; in [11], 1.33; in experiment [12] it was 0.233; in experiment [13], 1.12. In addition, the composite z-score in experiment [14] was 1.23; in experiment [15], 0.843; in experiment [16] it was 0.333; in experiment [17], 0.574; in experiment [18], 1.31; in [19], 1.01. For the same compound, the composite Z-score in experiment [5] was 0.601 (inactive). In [20], this compound returned a z-score of -0.105.

Take `O=C(NO)[C@]1(Cc2ccccc2)N=C(c2ccc(OCCCO)cc2)O[C@@H]1c1ccccc1`: the composite z-score is 0.157 in [1]; 0.168 in experiment [2]; 0.395 in [3]; 0.847 in experiment [4]; -0.183 in experiment [6]; -0.0909 in [7]. Besides, the composite z-score in experiment [8] was 0.678; in experiment [9], -0.359; in experiment [10], 0.0192; in experiment [11], -0.32; in [12] it was -0.671; in [13], -1.06. For the same compound, the composite z-score is -0.0837 in experiment [14]; 0.0707 in experiment [15]; -1 in experiment [16]; 0.141 in experiment [17]; -0.248 in experiment [18]; -0.0928 in experiment [19]. Besides, the composite Z-score in experiment [5] was -0.876 (inactive). Moreover, the z-score in [20] worked out at 2.09.
